Bioassay records from PubChem BioAssay.
A selection: hits, their analogues and other compounds. The true share with any hit is near 5.4%.
Lassa entry inh: inhibitors of Lassa virus binding or cell entry. 1.2% of 300,000 active. AID 540256. Lassa virus pseudotype entry inhibition, cell reporter. Potency, µM (highest dose often 37.9 µM), without a hit: top-dose activity change, negative = inhibition, usual class: inhibitors; calls by dose curve; tested in HEK293 cells; further: nearly all actives have a fitted effect of over 50% in size
Vaccinia mCherry: vaccinia inhibition (mCherry reporter) | Potency, µM (highest dose often 36.5 µM), for inactives: at the top dose activity change, negative = inhibition, actives largely listed as inhibitors | 0.63% of 310,000 active | AID 720579 | Vaccinia virus mCherry reporter infection, fluorescence; calls by dose curve; tested in A549 cells; further: nearly all actives have a fitted effect of over 35% in size
VACV Venus inh: vaccinia inhibition (Venus reporter); Vaccinia virus Venus reporter expression, fluorescence; Potency, µM (series often up to 36.5 µM), without a hit: at the highest dose activity change, negative = inhibition, actives largely listed as inhibitors; 0.46% of 330,000 active; AID 720580; calls by dose curve; tested in A549 cells; further: nearly all actives have a fitted effect of over 30% in size
Sm TGR inh: blocks Schistosoma mansoni thioredoxin glutathione reductase; Q962Y6; purified TGR, DTNB reduction, TNB absorbance 405 nm; Potency, µM (series often up to 114 µM), for the others: at the highest dose activity change, negative = inhibition, actives largely listed as inhibitors; 3% of 360,000 active; AID 485364; active means well fitted inhibition curve with a large enough effect; inconclusive means small, poorly fitted or top-dose-only effect; inactive means no such curve, though single readings can be large or run the other way; further: nearly all actives have a fitted effect of over 60% in size
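Kinetic colorimetric format: TGR-catalysed, NADPH-driven DTNB reduction monitored via TNB absorbance. Enzyme dispensed at 20 nM; compound exposure 15 min at room temperature before reaction start.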
FMDV inh: antivirals against foot and mouth disease virus | AID 1159524 | FMDV antiviral cell-based qHTS | Potency, µM (doses to about 57.9 µM), for the others: top-dose activity change, negative = inhibition, most hits filed as inhibitors | 1.2% of 410,000 active; calls by dose curve; tested in HEK293T cells; further: read-out not given here; nearly all actives have a fitted effect of over 45% in size
MARV entry inh: inhibitors of Marburg virus binding or cell entry; Marburg virus pseudotyped entry inhibition, cell reporter; Potency, µM (highest dose often 37.8 µM), without a hit: at the top dose activity change, negative = inhibition, actives largely listed as inhibitors; 1.8% of 300,000 active; AID 540276; calls by dose curve; tested in HEK293 cells
Numbers without * were called inactive; i = inactive; ? = inconclusive; · = no result shown; [ ] = another dose, or the depositor's remark. On the % scale 0 is the no-effect control and ±100 the full control effect; potency means the concentration at half of the fitted maximal effect.

SMILES	Lassa entry inh	Vaccinia mCherry	VACV Venus inh	Sm TGR inh	FMDV inh	MARV entry inh
CCCNC(=O)c1ccc2c(c1)nc1n2CCCCC1	17%[46.1 µM]	-12%	-6%	-1%	3%	·
Cc1oc(-c2ccccc2NC(=O)C2CCCO2)nc1CNC(=O)c1cc(F)c(F)cc1F (centres undefined)	·	-13%	-4%	·	-6%	·
CCc1ccc(NC(=O)c2ccc3c(c2)c(C)c(C)n3Cc2ccccc2)cc1	2%[46.1 µM]	-20%	-28%	10%	15%	·
Cc1nc(SCC(=O)N2CCOCC2)c2c(C)c(C)sc2n1	?	-10%	-7%	6%	-5%	-3%[46.1 µM]
COc1ccc(C(=O)N2CCCC(CO)(Cc3ccccc3C)C2)o1 (centres undefined)	-4%	-8%	-12%	45µM*	42%	0%
CCC(C)NC(=O)CN1C(=O)c2cccnc2Sc2ccccc21 (centres undefined)	-6%[46.1 µM]	-8%	-11%	6%	-11%	·
COc1cccc(/C=N/NC(=O)c2cc(-c3ccccn3)nc3ccccc23)c1O	?	1µM*	?	-1%	3%	?
O=C(NCC1Cc2cccc(-c3cncnc3)c2O1)C1CC1 (centres undefined)	·	-3%	0%	·	-14%	·
Cc1ccc(/C=C/C(=O)Nc2ccc(Oc3ccccc3)cc2)o1	-17%	?	?	18µM*	-4%	?
Oc1ccc(/C=N/NC(=S)Nc2cccnc2)c(O)c1O	?	i	14%	10µM*	?	-28%[46.1 µM]
CCOC(=O)c1ccc(NC2=CC(c3ccc(O)c(OCC)c3)N(c3ccc(C(=O)OCC)cc3)C2=O)cc1 (centres undefined)	10%[46.1 µM]	?	?	1%	-13%	-7%[46.1 µM]
O=C(/C=C\Nc1ccc2c(c1)OCO2)c1ccc(Cl)s1	?	i	-11%	4%	?	?
OC1(c2cccnc2)CCN(Cc2ccc3c(c2)CN(Cc2ccsc2)CCO3)CC1	·	-13%	-16%	·	-11%	·
Cc1cc(O)c(C(c2ccccc2Cl)N2CCN(c3ccccc3)CC2)c(=O)n1Cc1ccco1 (centres undefined)	8%[46.1 µM]	-15%	-17%	2.8µM*	?	·
COc1ccc(-c2csc(NC(=O)c3ccccc3NS(=O)(=O)c3ccc(C)cc3)n2)cc1	?	11µM*	?	-6%	?	13µM*
COc1ccc(N(C)S(=O)(=O)c2cccc(C(=O)OCC(=O)N3CC(C)CC(C)C3)c2)cc1 (centres undefined)	?	-6%	-19%	·	32µM*	?
COc1ccc(NC(=O)c2cc3c(=O)n(Cc4cccnc4)ccc3nc2C)c(OC)c1	22%[46.1 µM]	0%	1%	-4%	-18%	·
Cc1ccc(OCCNC(=O)/C=C/c2ccco2)cc1C	·	·	·	1.1µM*	-8%	·
Cn1nc(C(=O)Nc2cccc(S(=O)(=O)N3CCCCC3)c2)c2ccccc2c1=O	-22%	-24%	-22%	3%	-16%	6.3µM*
CCOc1ccccc1NC(=O)/C(C#N)=C/c1c(C)nn(-c2ccccc2)c1Cl	?	-3%	5%	0%	-27%	2%
CSc1ccccc1C(=O)C1CCCN(C(=O)c2cc(C(C)C)no2)C1 (centres undefined)	-23%[46.1 µM]	i	-8%	22µM*	-20%	-8%[46.1 µM]
C[C@@H]1NC(=O)N[C@@H]1CCCCCC(=O)O	·	-8%	10%	·	-22%	·
COc1ccc(OC)c(CNC(=O)CCCn2nc(C)c3c(C)n(-c4ccc(C)cc4)nc3c2=O)c1	-18%[46.1 µM]	-28%	-26%	-12%	-19%	·
COc1ccccc1C(=O)NCCC(=O)N(Cc1ccco1)Cc1cccs1	-8%	-20%	-3%	?	0%	1%
COc1ccc(CNC(=O)CCc2c(C)nn(-c3ccc(N4CCCCC4)nn3)c2C)cc1	-27%[46.1 µM]	0%	-10%	7%	5%	·
SMILES	Lassa entry inh	Vaccinia mCherry	VACV Venus inh	Sm TGR inh	FMDV inh	MARV entry inh
O=C(C=C1SCCS1)/C=C/c1ccco1	11µM*	i	-9%	7.1µM*	?	?
O=C(Nc1ccc2oc(=O)ccc2c1)c1ccc(-c2cccc(Cl)c2)o1	·	-2%	-2%	22µM*	-17%	·
CCOC(=O)C1(N(CC)CC)Sc2cc(C)ccc2NC1=O (centres undefined)	?	?	?	13%	-17%	?
CN1CCN(C(=O)C2=C[C@H](c3csc4ccccc34)C[C@H](OCCCCO)O2)CC1	·	-9%	-10%	40µM*	-3%	·
CC1(C)CC(C(=O)Nc2ccccc2)C(=O)O1 (centres undefined)	3%	-3%	-8%	·	18%	8%[46.1 µM]
O=C(O)C1CCCN(S(=O)(=O)Cc2ccccc2)C1 (centres undefined)	·	·	·	6%	-13%	·
CCCNC(=S)N1CCC(C(=O)c2ccc(Cl)cc2)CC1	·	·	·	89µM*	?	·
COc1ccc(CNC(=O)C(c2cccs2)N(Cc2ccco2)C(=O)Cc2cccs2)cc1 (centres undefined)	?	-40%	-22%	28µM*	-23%	?
CCOC(=O)C1(CCOc2ccccc2)CCN(Cc2ccncc2)CC1	-9%	-25%	-10%	28µM*	?	?
COc1ccc(C(=O)Nc2cc(C)on2)c(OC)c1	·	·	·	-7%	52%	·
CSc1nsc(SC)c1C(=O)Nc1ccc(C(C)(C)C)cc1	9%[46.1 µM]	i	-15%	-9%	13%	11µM*
CSc1nnc(-c2ccco2)c(-c2ccco2)n1	-1%	-4%	-29%	1µM*	-13%	-3%
CCCCCCSc1nnc(-c2cnn(-c3ccccc3)c2-n2cccc2)n1C	2%	10µM*	10µM*	-18%	-21%	-22%[46.1 µM]
COc1ccc(C2NC(=O)NC(c3ccccc3)=C2c2nc3ccccc3s2)cc1 (centres undefined)	?	·	·	2%	?	?
Cc1ccc2c(c1)nnn2C1CCN(S(=O)(=O)c2cccc(S(=O)(=O)N(C)C)c2)CC1	?	-25%	-24%	5%	18µM*	?
